Only some compounds are listed: those with a hit (about 6.3% of all), similar ones and a draw of the others.
A340 absorber: compound light absorbance at 340 nm, profiling panel, artefact control, biochemical, MLSMR library, data from PS, PMK, MK assays | compound absorbance at 340 nm, fold over control | fold change at 10 µM | 65,000 tested, under 10 active | AID 708, 2007;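 active = at 10 µM dose, initial 340 nm absorbance at least 2 fold that of control wells; inactive = change under 2 fold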;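 note: initial absorbance extrapolated from kinetic A340 decline of NADH oxidation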
NADH coupling: inhibitors of PK/LDH coupling enzymes, profiling panel, artefact control, biochemical, MLSMR library | IC50, µM (highest dose often 10 µM), for the others: at the highest dose inhibition | hit rate 0.02% among 65,000 | coupled PK/LDH NADH assays, four targets;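 active = single-dose screening hits from any of four coupled enzyme assays that gave an IC50 when retested across doses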;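 note: the DPM-DC format reads NADH fluorescence rather than 340 nm absorbance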
PMK inhibit: S. pneumoniae PMK inhibitors, primary screen, biochemical, mevalonate pathway, pilot trial included; purified PMK, PK/LDH-coupled NADH absorbance 340 nm; inhibition, % at 10 µM; hit rate 0.49% among 65,000;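 active = top-ranked compounds by inhibition in the single 10 µM screen, taking a fixed number of the strongest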;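 note: 0% = full reaction with DMSO carrier and 100% = background rate without enzyme reaction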
Autofluor 339: intrinsic fluorescence of library compounds, ex339/em460 – biochemical, MLSMR library, data from DPM-DC assay, artefact control, profiling panel | compound autofluorescence, ex339/em460 nm, NADH buffer; hits give high values; 1 = no-compound wells, NADH background | fluorescence fold increase at 10 µM | hit rate 5.5% among 65,000;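 active = at 10 µM, mean starting fluorescence two-fold or more over control wells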;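 note: signal is the first read of a kinetic run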
MK inhibit: S. pneumoniae MK inhibitors, primary screen, biochemical, PK/LDH-coupled NADH absorbance | mevalonate kinase [Streptococcus pneumoniae D39] | purified MK, PK/LDH-coupled NADH absorbance 340 nm | inhibition, % at 10 µM | hit rate 0.48% among 65,000 | AID 555, 2006;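 active = ranked among the strongest by inhibition in the single 10 µM screen, a fixed top-ranked set picked for dose follow-up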
Spn DPM-DC inh: S. pneumoniae DPM-DC inhibitors, primary screen, biochemical, PK/LDH-coupled NADH fluorescence. hit rate 0.49% among 65,000. calls only at 10 µM. purified DPM-DC. diphosphomevalonate decarboxylase (Streptococcus pneumoniae D39);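 active = the 320 compounds with the highest percent inhibition in the single-dose primary screen, excluding strongly autofluorescent ones, cut at about 32% in these data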;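 note: kinetic rate of NADH fluorescence loss reporting ADP formed by the decarboxylase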
* hit, by the source's call; i = inactive; / = no result given; + = active, no number.

SMILES	A340 absorber	NADH coupling	PMK inhibit	Autofluor 339	MK inhibit	Spn DPM-DC inh
COCCCn1c2nc3ccccc3nc2c2c(=O)n(-c3ccccc3OC)c(C)nc21	1	11%	6	1.9	8	i
CN(C)C(=O)N1CCC(C(=O)NCC2CCCO2)CC1 (configuration not stated)	1	4%	12	1.1	0	i
CCOC(=O)C1CCN(C(=O)Cc2ccc(OC)c(OC)c2)CC1	1	8%	22	1.1	2	i
Cc1nnc2c3cnn(-c4ccc(Cl)cc4)c3ncn12	1	3%	2	1.2	6	i
COCC(=O)Nc1c(C(=O)Nc2ccccc2OC)oc2ccccc12	1	2%	11	1.2	2	i
COc1cccc(Nc2cc(C)nc3nc(C)nn23)c1	1.1	3%	4	0.98	6	i
Cc1ccc(-n2nc(C)c3c(-c4cccs4)c(C#N)c(N)nc32)cc1	1.1	7%	0	2.4*	11	i
CCOC(=O)N1CCC(NC(=O)c2cc3c(-c4ccccc4F)nn(C)c3s2)CC1	1.1	13%	8	2*	11	i
CC1CCC(NC(=O)c2cc3c(s2)CS(=O)(=O)C3)CC1 (configuration not stated)	0.99	5%	10	1.1	4	i
Cc1cc(NC(=O)c2ccccc2NS(=O)(=O)c2c(C)c(C)cc(C)c2C)no1	1	7%	2	2.3*	11	/
c1ccc(CCNc2ncnc3nc[nH]c23)cc1	1.1	3%	5	1.1	0	i
CCCCCn1c(=NC(C)=O)c(C#N)cc2c(=O)n3cccc(C)c3nc21	1.1	5%	10	3.6*	0	/
Cc1nnc(NS(=O)(=O)c2ccc(N)cc2)s1	0.99	1%	2	1.1	6	i
COc1cccc(NC(=O)CCS(=O)(=O)c2cccs2)c1	1	4%	10	1.2	2	i
COCCN(Cc1cc2cc3c(cc2[nH]c1=O)OCO3)C(=O)c1cccs1	1.1	17%	10	2.7*	6	+
CCOC(=O)COc1ccc(S(=O)(=O)NCCC2=CCCCC2)cc1	1	6%	4	1.1	5	i
N#Cc1c(N)oc(-c2ccccc2)c1-c1ccccc1	1.1	4%	0	1.3	13	i
OCCN(Cc1ccccc1)CC1CCCCC1	1.1	14%	0	1.1	43*	i
CCc1c(C)c(C#N)c2nc3ccccc3n2c1-n1nc(C)cc1C	1	2%	5	1.2	0	i
CCCCOc1ccccc1C(=O)NCC(=O)O	1	5%	6	1.1	7	i
O=C(O)CCN1C(=O)c2ccc(NC(=O)c3cccs3)cc2C1=O	1.1	10%	8	3.6*	12	/
Cn1c(SCCOc2cccc(Cl)c2)nnc1-c1ccncc1	1	32%	5	1	90*	i
COc1ccc(-n2c(N)c(C(=O)NCc3ccco3)c3nc4ccccc4nc32)c(OC)c1	1	3%	15	2.9*	10	/
Cc1oc2c(CN3CCOCC3)c(O)ccc2c(=O)c1-c1ccc(Br)cc1	0.99	6%	12	3.1*	6	/
O=C(CCN1C(=O)c2ccccc2S1(=O)=O)Nc1nc2c(s1)CCCC2	1.1	3%	4	1.1	6	i
COc1cc(-c2nnc(-c3cccs3)o2)cc(OC)c1OC	1	13%	14	2.5*	0	i
O=C(NCC1CCCO1)C1c2ccccc2C(=O)N1C1CCCCCC1 (configuration not stated)	0.98	2%	13	1	3	i
COc1cc(-c2nc3cnccc3n2C)cc(OC)c1OC	0.96	20%	19	1.1	0	+

Screens from PubChem BioAssay.
